Drawing on PubChem BioAssay AID1903 (Southern Research Specialized Biocontainment Screening …, 2009), this text covers inhibition for 22 molecules.

Each structure is given as a SMILES string. Screen size: about 310,000 compounds; about 1,200 (0.39%) were called active. The rule behind the calls is not given here. A selection follows. Entries with a potency or affinity are not part of this list.

The target in this assay is Large T antigen (Simian virus 40) (UniProt P03070). The assay can be described thus: TAg ATPase/helicase activity blockers – biochemical (AID 1903). As to conditions: SV40 large T antigen ATPase/helicase inhibition assay; at 20 µM; active compounds read high.
Chain of Large T antigen (Simian virus 40) (P03070 whole entry, looked up): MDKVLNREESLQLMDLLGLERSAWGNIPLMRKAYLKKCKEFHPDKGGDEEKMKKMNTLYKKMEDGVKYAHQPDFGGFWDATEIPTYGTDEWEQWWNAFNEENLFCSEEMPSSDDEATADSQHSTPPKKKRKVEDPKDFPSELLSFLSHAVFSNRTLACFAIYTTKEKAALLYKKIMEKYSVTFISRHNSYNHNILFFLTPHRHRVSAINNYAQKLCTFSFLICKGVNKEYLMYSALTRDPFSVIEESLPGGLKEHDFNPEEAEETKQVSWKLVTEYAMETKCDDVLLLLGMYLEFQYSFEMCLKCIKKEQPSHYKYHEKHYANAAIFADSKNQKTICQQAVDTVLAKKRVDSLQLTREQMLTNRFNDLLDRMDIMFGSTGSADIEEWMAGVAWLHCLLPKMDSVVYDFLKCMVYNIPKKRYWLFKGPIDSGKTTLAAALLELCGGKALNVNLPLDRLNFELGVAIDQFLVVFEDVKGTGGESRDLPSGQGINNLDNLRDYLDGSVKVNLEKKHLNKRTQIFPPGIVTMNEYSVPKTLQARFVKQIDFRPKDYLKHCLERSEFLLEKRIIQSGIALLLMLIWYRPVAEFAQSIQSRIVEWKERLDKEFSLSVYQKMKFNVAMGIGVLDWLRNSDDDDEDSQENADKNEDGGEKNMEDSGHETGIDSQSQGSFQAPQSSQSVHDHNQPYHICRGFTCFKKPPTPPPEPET
For orientation: inhibition means the drop in the measured response relative to a control, in per cent. As to `O=C(O)/C=C/c1ccc(S(=O)(=O)Nc2ccc(C(=O)NCC(=O)O)cc2)cc1`, the inhibition was -0.46% (inactive). With `Cc1ccccc1OCC(=O)N(CC(C)C)c1c(N)n(CC(C)C)c(=O)[nH]c1=O` the figure was -0.915% (inactive). With `CCOC(=O)c1sc(Nc2ccc(F)cc2)nc1C` the figure was 3.22% (inactive); with `O=C(Cc1ccc(Cl)cc1)Nc1ccccc1C(=O)N1CCCCC1`, 5.13% (inactive); with `Cn1cccc1/C=N/N1CCN(Cc2ccc(Cl)cc2)CC1`, 33.2% (inactive). The value for `Oc1cccc(/C=N/N2CCN(c3ccccn3)CC2)c1` was 27.9% (inactive); that for `C(=N\N1CCN(c2ccccn2)CC1)/c1ccccn1` was 10.2% (inactive). For `Cc1ccc(/C=N/N2CCN(c3ccccn3)CC2)cc1`, the inhibition is 3.29% (inactive). With `Cn1cccc1/C=N/N1CCN(c2ccccc2)CC1` the figure was 26.4% (inactive); with `Cn1cccc1/C=N/N1CCN(Cc2ccccc2Cl)CC1`, 36.4% (inactive); with `O=C1CC(NCCN2CCOCC2)C(=O)N1Cc1ccc(N2CCCC2=O)cc1` (configuration not stated), 2.31% (inactive).

Consider `O=C(CSc1nc2ccccc2o1)NCCOc1ccccc1`, for which the inhibition is -0.36% (inactive). With `CCOc1ccc(CSCCNC(=S)Nc2ccc(OC)cc2)cc1` the figure was 18.9% (inactive); with `CCOc1ccc(CCNC(=O)C2CC(=O)N(c3ccc4c(c3)OCCO4)C2)cc1OCC` (configuration not stated), 19.5% (inactive). The value for `O=C(NCCNc1nccc(C(F)(F)F)n1)c1cccs1` was 7.79% (inactive). The value for `CCN(CC)C(=O)CSc1nc2nc(C)cc(C)c2c(=O)[nH]1` was 3.63% (inactive); that for `O=C(Nc1ccc(C2SCCS2)cc1)c1ccccc1` was 5.93% (inactive); that for `Cn1c(N)c(C(=O)COC(=O)CC2CC3CCC2C3)c(=O)n(C)c1=O` (configuration not stated) was 12.6% (inactive). On to `Cc1ccc(Cl)cc1Nc1nc(-c2cccnc2)cs1`, for which the inhibition was 5.81% (inactive). The value for `Cc1cccc(C)c1NC(=O)CSCCO` was 7.3% (inactive); that for `Cc1cccc(C)c1NC(=O)CSCC(=O)O` was 11.2% (inactive); that for `Brc1c(CSc2nncn2-c2ccccc2)nc2sccn12` was 3.07% (inactive).
